Hit rate of the full screen: of about 2,400 compounds, about 1,400 (58%) were called active.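 The calls were made as follows: active = inhibition of 30% or more at any tested dose; inconclusive = primary hits over the limit that were never retested; inactive = the rest.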 So high a share suggests a set chosen from earlier hits. This is one part of the list.

The assay can be described thus: ADP Hunter readout inhibition without MgcRacGAP – biochemical, coupled enzyme counter-screen, artefact control for MgcRacGAP inhibitor project, dose response (AID 624351).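 Also: signal is the ADP detection kit reading of free GDP without any GAP enzyme.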 Conditions: fluorescence, no MgcRacGAP; series mostly up to 80 µM. In general terms: A counterscreen serves to expose hits that act by an unwanted route or on another target.
As usually defined, the IC50 is the concentration needed to halve the response being measured. Take `Nc1ccc2nc(CCCCc3nc4ccccc4[nH]3)[nH]c2c1`: the IC50 is 59.4 µM (active).

Turning to `O=c1[nH][nH]cc1C=Nc1cc(Cl)ccc1O`, the half-maximal inhibitory concentration (IC50) is 46 µM (active).

For the molecule `COc1cccc(CNCc2ccccc2Br)c1OC`, the IC50 result is “inactive”.

On to `CCOC(=O)c1sc(/N=C/c2ccc(O)cc2O)cc1C`, for which the IC50 was 24.7 µM (active).

In the case of `O=C1/C(=C\c2ccc(O)c(O)c2)N=C2CCCCCN12`, the IC50 is 18.3 µM (active).

As to `COc1ccc(N2CCC(CNC(=S)Nc3cc(C)cc(C)c3)C2)cc1` (stereo not given), the IC50 result is “inactive”.

Take `CC(/C=C/c1ccc(O)cc1)=N/O`: the half-maximal inhibitory concentration (IC50) was 11.8 µM (active).

For `C#CCOCCOCCOCCNc1nc(N2CCN(C(=O)CCCCCCCCCCNC(=O)[C@@H](CCSC)n3cc(CCO)nn3)CC2)nc(N2CCN(C(=O)CCCCCCCCCCNC(=O)[C@H](CO)n3cc(CCCCCN)nn3)CC2)n1`, the IC50 entry was “inactive”.

Take `CC1CCCC(N2CCN(C(=O)c3ccc([N+](=O)[O-])cc3)CC2)C1` (stereo not given): the IC50 result was “inactive”.

Regarding `COc1cc(/C(C)=N/NC(=O)C(O)(c2ccccc2)c2ccccc2)ccc1O`, the IC50 was 79.7 µM (active).

With `Cc1cc(C)c(OCCCCN2CCC(C)CC2)c(Br)c1`, the IC50 result was “inactive”.

Consider `COc1ccc(NC(=O)NS(=O)(=O)c2ccc(C)cc2)cc1OC`, for which the IC50 was 25.5 µM (active).

Consider `C/C=C/c1ccc(OCCCCN2CCN(CC)CC2)c(OC)c1`, for which the IC50 result was “inactive”.

On to `COc1cc(/C=N/NC(=O)c2ccoc2C)ccc1O`, for which the IC50 is 32.2 µM (active).

Take `CCOC(=O)c1[nH]c2ccccc2c1NC(=S)Nc1cc(C)ccc1C`: the 50% inhibitory concentration (IC50) was 39.4 µM (active).

Take `Oc1ccccc1C=NC1=NN(c2cccc(C(F)(F)F)c2)CC1`: the IC50 is 16.9 µM (active).

`CS/C(=N\S(=O)(=O)c1cccs1)NC(=O)CSc1nc2ccccc2s1`: the IC50 result was “inactive”.

For the molecule `COCCNC(=O)Cn1cc(/C=N/NC(=O)c2ccc(Oc3ccc(O)cc3)cc2)c2ccccc21`, the IC50 was 44.8 µM (active).

As for `CN1C(=O)C2C(c3ccc(N(C)C)cc3)=NN(Cc3ccccc3)C2C1=O` (stereo not given), the IC50 is 46.5 µM (active).

As to `Nc1ccc(O)c([N+](=O)[O-])c1`, the IC50 was 43.9 µM (active).

Regarding `COc1ccc(/C=N/NC(=O)c2cccc(S(=O)(=O)N3CCCC3)c2)cc1O`, the IC50 is 55.4 µM (active).

For the molecule `COc1cc(/C=N/NC(=O)Cn2nnc3ccccc32)ccc1O`, the half-inhibitory concentration (IC50) is 20.7 µM (active).

With `Cc1ccc(NC(=O)C2=C(c3ccccc3)S(=O)(=O)CCS2(=O)=O)cc1`, the IC50 entry was “inactive”.

`CCOC(=O)N1CCC(N2CCN(S(=O)(=O)c3ccc4ccccc4c3)CC2)CC1`: the IC50 entry is “inactive”.

`ON=C1c2ccccc2-c2ccc(O)cc21`: the IC50 is 36.5 µM (active).

Take `COc1cccc(CNc2ccc3[nH]c(=O)[nH]c3c2)c1OCc1ccccc1Cl`: the IC50 was 83.9 µM (active).

For the molecule `CCOc1cc(-c2nc3ccccc3s2)ccc1O`, the IC50 is 48.6 µM (active).

On to `CC1=NN(c2cccc(C(=O)O)c2)C(=O)/C1=C\C=C\c1ccco1`, for which the IC50 entry is “inactive”.

As to `COc1cc(/C=N/NC(=O)CCc2ccccc2)ccc1O`, the half-maximal inhibitory concentration (IC50) is 29.9 µM (active).

In the case of `O=C1N=c2ccccc2=C1c1sc(Nc2ccc(O)cc2)nc1O`, the IC50 entry was “inactive”.

As for `CCOc1cc(/C=N/NC(=O)C2CCCC2)ccc1O`, the IC50 was 51.3 µM (active).

As for `O=C1/C(=C\c2ccc(Cl)c(Cl)c2)CN(C(=O)CCN2CCOCC2)C/C1=C/c1ccc(Cl)c(Cl)c1`, the IC50 result was “inactive”.

In the case of `CCn1c(=O)n(CC)c2cc(N3CCCC3)c(NC(=O)c3cccc(Cl)c3)cc21`, the IC50 result was “inactive”.

In the case of `CCOc1cc(/C=N/NC(=O)Nc2ccccc2)ccc1O`, the IC50 was 33 µM (active).

Regarding `O=C(N/N=C/c1ccc(O)cc1)Nc1cccc2nsnc12`, the half-inhibitory concentration (IC50) is 61.4 µM (active).

On to `CCOc1ccc(N(CCCCO)C(=S)NC(=O)c2ccc(C)c(Br)c2)cc1`, for which the IC50 result is “inactive”.

As to `C=CCN(CC=C)C(=O)C1CCN(Cc2ccc(OCc3ccccc3)cc2)CC1`, the IC50 result is “inactive”.

In the case of `COc1ccc(NC2CCCN(C(=O)CCN3CCCO3)C2)cc1` (stereo not given), the IC50 result was “inactive”.

`Clc1cccc(N/N=C/c2ccc(N3CCOCC3)s2)c1`: the IC50 was 59.7 µM (active).

Take `CSc1ccccc1NC(=O)CNCCCN1CCOCC1`: the IC50 entry was “inactive”.

As for `CC1(C)CC(=O)C(C(C2=C(O)CC(C)(C)CC2=O)c2cccs2)C(=O)C1` (stereo not given), the IC50 result is “inactive”.

As for `Cc1cc(O)ccc1Nc1nc(-c2cccs2)cs1`, the IC50 is 44 µM (active).

Regarding `O=C(NC(NC(=S)Nc1ccc(Cl)c(Cl)c1)C(Cl)(Cl)Cl)c1ccco1` (stereo not given), the IC50 result was “inactive”.

In the case of `Cc1ccc(OC(=S)Nc2ccc(O)cc2)cc1`, the IC50 was 34.5 µM (active).

As for `COc1ccc(CCNCCN2CCOCC2)cc1`, the IC50 entry was “inactive”.

Regarding `O=C(O)C1Nc2c(O)cc(Cl)c([N+](=O)[O-])c2C2C=CCC12` (stereo not given), the IC50 result is “inactive”.

For the molecule `COc1ccc(-c2cn[nH]c2-c2ccc(O)cc2O)cc1OC`, the IC50 is 57.6 µM (active).

Take `Oc1ccccc1/C=N/n1c(-c2ccccc2)n[nH]c1=S`: the IC50 is 71.4 µM (active).

Consider `O=C(Cc1coc2cc(O)ccc12)NNC(=O)c1ccc(Br)s1`, for which the concentration for half-maximal inhibition (IC50) is 35.2 µM (active).

Consider `O=C(CSc1nnnn1-c1ccc(F)cc1)c1ccc(O)c(O)c1`, for which the IC50 was 77.2 µM (active).

Consider `Oc1ccc(-c2csc(Nc3ccccn3)n2)c(O)c1`, for which the IC50 was 63.3 µM (active).

Regarding `Nc1n[nH]c(N)c1N=Nc1ccc2c(c1)OCO2`, the IC50 is 38 µM (active).

Turning to `COc1ccccc1OCCCCCCN1CCOCC1`, the IC50 entry was “inactive”.

On to `CCc1nc(Nc2ccc(O)cc2)c2oc3ccccc3c2n1`, for which the IC50 is 19.4 µM (active).

Turning to `O=c1c2cc(F)ccc2sn1-c1ccccc1`, the IC50 entry was “inactive”.

Take `O=C(N/N=C/c1ccc(O)c(O)c1)C1c2ccccc2Oc2ccccc21`: the IC50 is 51 µM (active).

As for `C#CCOCCOCCOCCNc1nc(N2CCN(C(=O)C([C@@H](C)O)n3cc([C@@H](N)CCCCN)nn3)CC2)nc(N2CCN(C(=O)[C@H](CO)n3cc([C@@H](N)C(C)C)nn3)CC2)n1` (stereo not given in full), the IC50 result is “inactive”.

On to `CC1CCN(CC(=O)Nc2ccc(S(=O)(=O)NC3CC3)cc2)CC1`, for which the IC50 entry was “inactive”.

Consider `CCOC(=O)COc1ccc2c(c1)C(=O)CC1(CCCCC1)O2`, for which the IC50 result was “inactive”.

As for `COCC(C)NCc1ccccc1C` (stereo not given), the IC50 result was “inactive”.

On to `CCOC(=O)c1c(C)[nH]c(C(=O)CN2CCN(CC)CC2)c1C`, for which the IC50 entry is “inactive”.

As for `c1ccc(CCNCCCOc2cccc3ccccc23)cc1`, the IC50 result is “inactive”.

Regarding `Nc1ccc2c(c1)OC1(CCCC1)O2`, the IC50 was 26 µM (active).

For the molecule `Cc1ccc(C)c(-n2sc3ccc(F)cc3c2=O)c1`, the IC50 result is “inactive”.

As to `COc1cc(OC)cc(C(=O)N2CCN(Cc3ccccc3Br)CC2)c1`, the IC50 result is “inactive”.

Consider `COc1cc(/C=C/C(=O)OCC(=O)Nc2ccc(S(=O)(=O)N3CCCC3)cc2)ccc1O`, for which the IC50 is 45.7 µM (active).

As for `CCOc1cc(/C=C2\C(=O)N(Cc3ccco3)C(C)=C2C(=O)OC)ccc1O`, the IC50 was 68.7 µM (active).

Consider `COc1ccc(CNCC(=O)Nc2ccccc2-n2cccc2)cc1`, for which the IC50 entry is “inactive”.

For the molecule `Cc1nonc1C(=O)N/N=C/c1ccc(O)c(O)c1`, the IC50 was 17.7 µM (active).

For the molecule `CCOc1cc(/C=N/NC(=O)C(=O)NCc2cccnc2)ccc1O`, the IC50 was 51.2 µM (active).

For the molecule `Cc1c(Cl)sn(-c2ccc(Cl)cc2)c1=O`, the IC50 result was “inactive”.

`COc1ccc(CN2CCN(Cc3ccccc3F)CC2)cc1OC`: the IC50 result is “inactive”.

`CCN1CCN(CCCOc2ccc(Cl)cc2Br)CC1`: the IC50 entry is “inactive”.

For the molecule `COc1ccc(CN2CCC(N3CC(C)OC(C)C3)CC2)c(OC)c1OC` (stereo not given), the IC50 entry was “inactive”.

`COC(=O)c1ccc(CNC(=O)COC(=O)/C=C/c2ccc(O)c(OC)c2)cc1`: the IC50 was 31 µM (active).

As to `COC(=O)c1[nH]c2ccccc2c1NC(=O)Oc1ccccc1`, the IC50 is 15.6 µM (active).

For `CN(C)c1ccc(Nc2ccc([N+](=O)[O-])cn2)cc1`, the 50% inhibitory concentration (IC50) is 70.9 µM (active).

On to `O=C(Nc1ccc(O)cc1)c1ccccc1OCc1ccccc1`, for which the IC50 is 44.8 µM (active).

As for `COc1cc(/C=C2\C(=O)N(CCC#N)N=C2C)ccc1OCC(=O)Nc1ccccc1`, the IC50 entry is “inactive”.

For the molecule `COc1ccc2oc(=O)c(C(=O)Oc3ccc(NC(C)=O)cc3)cc2c1`, the IC50 entry was “inactive”.

Consider `COc1cc(/C=N/N2CCN(c3ccccc3OC)CC2)ccc1O`, for which the IC50 was 36.5 µM (active).

For `Nc1cc2c(cc1N)-c1ccccc1C2`, the IC50 is 55.6 µM (active).

With `CCN(CC)CCC(=O)N1C/C(=C/c2ccccc2)C(=O)/C(=C\c2ccccc2)C1`, the IC50 entry is “inactive”.

For `CS(=O)(=O)C1=NSC2=NC(=O)/C(=C\c3ccc(OC(=O)c4ccco4)c(Br)c3)C(=N)N21`, the IC50 entry is “inactive”.

`C/C=C(\C)CN1CCN(c2ccc(C)cc2)CC1`: the IC50 entry was “inactive”.

In the case of `Cc1nc2ccc(-c3nc4ccc(N)cc4[nH]3)cc2[nH]1`, the IC50 was 58.5 µM (active).

`CN(C)/C=C/c1oc2ccc(O)cc2c1[N+](=O)[O-]`: the IC50 is 14.2 µM (active).

As for `COc1ccc2[nH]c3c(=O)n(Cc4ccc(C(=O)N5CCC(C(N)=O)CC5)cc4)c(=S)[nH]c3c2c1`, the concentration for half-maximal inhibition (IC50) was 37.6 µM (active).

On to `Cc1cccn2c(=S)[nH]nc12`, for which the IC50 is 13.4 µM (active).

For `COc1cc(/C=N/n2cnnc2)ccc1OC(=O)c1cccnc1`, the IC50 entry was “inactive”.

`CCN1CCN(CC(=O)Nc2ccc(C)c(Br)c2)CC1`: the IC50 result was “inactive”.

Consider `COc1ccc(C(=O)CCNc2ccc3c(c2)OCCO3)cc1`, for which the IC50 entry was “inactive”.

For `Oc1ccc(Nc2ncnc3c2oc2ccccc23)cc1`, the IC50 is 20 µM (active).

In the case of `O=C(COc1ccc(Nc2ccccc2)cc1)OCC(=O)N1CCCCC1`, the 50% inhibitory concentration (IC50) was 75.6 µM (active).

Take `COc1ccc2[nH]c3c(N4CCC(O)(c5cccc(C(F)(F)F)c5)CC4)ncnc3c2c1`: the IC50 entry was “inactive”.

In the case of `CC1=CC(c2ccccc2)NC(=S)N1` (stereo not given), the IC50 entry was “inactive”.

Take `CCN1CCN(C(=S)NCC2CCCO2)CC1` (stereo not given): the IC50 entry is “inactive”.

In the case of `COc1ccc2c(c1)-c1c(ssc1=S)C(C)(C)N2`, the IC50 is 33.6 µM (active).

`Cc1ccc(NC(=O)NC(=O)CN2CCN(c3ccc(O)cc3)CC2)c(C)c1`: the IC50 was 63.4 µM (active).

Take `Cc1csc(=O)n1CC(=O)OC(C)C(=O)Nc1ccc(N(C)C)cc1` (stereo not given): the IC50 was 56.8 µM (active).

With `O=C1NN(c2ccc(Br)cc2)C(=O)/C1=C\c1ccc(O)cc1O`, the IC50 entry was “inactive”.

Turning to `Cc1ccc(S(=O)(=O)/N=S(/c2ccccc2)C(C)C)cc1` (stereo not given), the IC50 entry was “inactive”.

Regarding `COc1cc(/C=N\NC(=O)CNC(=O)C(c2ccccc2)c2ccccc2)ccc1O`, the IC50 is 50.6 µM (active).

`Clc1nssc1=Nc1ccc(Br)cc1`: the IC50 entry was “inactive”.

As for `CC1CC(C)CN(C2CCN(Cc3cccnc3)CC2)C1` (stereo not given), the IC50 result is “inactive”.

For `COc1ccc(CN2CCC(C(N)=O)CC2)cc1OCc1ccccc1`, the IC50 entry was “inactive”.

For `COc1cc(Br)c(CNc2cc(C)ccc2C)cc1OC`, the IC50 result was “inactive”.

`COC(=O)C1=C(O)/C(=C\c2ccc(O)c(OC)c2)N=C1C`: the IC50 is 20 µM (active).

For `Cc1ccccc1C(=O)Nc1ccc(N2CCCC2)cc1`, the IC50 was 70.8 µM (active).

Consider `CCOc1cccc2cc(C(=O)Oc3ccc(OC)cc3)c(=O)oc12`, for which the IC50 result is “inactive”.

The values above are taken from PubChem BioAssay AID624351 (Southern Research Specialized Biocontainment Screening …, 2012).
